Bioassay records from PubChem.
RecA splice inh = Mtb RecA intein splicing inhibitors, primary screen, biochemical, fluorescence, HTS; Protein RecA (Mycobacterium tuberculosis (strain ATCC 25618 / H37Rv)), P9WHJ3; cell-free RecA intein splicing; inhibition, % (no concentration beside the values); actives 0.75% (n = 290,000); in the data active = inhibition above about 30%; inconclusive = no clear call, values can overlap the other calls
Target sequence (P9WHJ3 whole entry, looked up, canonical isoform): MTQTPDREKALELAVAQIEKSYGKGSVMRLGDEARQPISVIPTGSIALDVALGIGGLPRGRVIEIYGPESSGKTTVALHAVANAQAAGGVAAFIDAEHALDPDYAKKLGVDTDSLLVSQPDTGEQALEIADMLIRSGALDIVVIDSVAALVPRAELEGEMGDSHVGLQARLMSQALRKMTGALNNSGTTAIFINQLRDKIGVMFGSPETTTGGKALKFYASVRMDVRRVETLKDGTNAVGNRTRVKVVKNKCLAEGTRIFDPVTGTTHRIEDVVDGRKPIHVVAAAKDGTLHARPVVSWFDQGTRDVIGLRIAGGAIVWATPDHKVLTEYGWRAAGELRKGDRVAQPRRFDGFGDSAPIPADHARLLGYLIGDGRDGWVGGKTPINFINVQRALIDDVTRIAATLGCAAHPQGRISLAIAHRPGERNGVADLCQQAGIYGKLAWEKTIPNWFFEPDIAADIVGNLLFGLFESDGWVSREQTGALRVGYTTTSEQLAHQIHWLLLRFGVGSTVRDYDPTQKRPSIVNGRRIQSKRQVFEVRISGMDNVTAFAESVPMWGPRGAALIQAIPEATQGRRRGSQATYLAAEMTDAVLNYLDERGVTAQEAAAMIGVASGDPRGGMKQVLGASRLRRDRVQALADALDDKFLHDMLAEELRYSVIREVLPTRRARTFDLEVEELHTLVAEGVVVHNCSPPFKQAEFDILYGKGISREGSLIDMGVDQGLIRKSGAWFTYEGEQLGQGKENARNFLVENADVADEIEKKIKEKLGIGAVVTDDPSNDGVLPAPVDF
Mtb bLac sens = beta-lactam sensitization of Mtb H37Rv, H37Rv; M. tuberculosis H37Rv growth with meropenem, percent inhibition; inhibition, % at 25 µM; actives 0.27% (n = 330,000); AID 434955, 2010; call rule not given here;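 also: growth measured after seven days incubation then overnight dye step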
Mtb FBA inh = Mtb FBA enzyme inhibitors, primary screen, biochemical, fluorescence, strain H37Rv. Fructose-bisphosphate aldolase (Mycobacterium tuberculosis (strain ATCC 25618 / H37Rv)), …. AID 588726, 2011. purified M. tuberculosis FBA, fluorescence read-out. inhibition, % at 1 µM. actives 2.3% (n = 360,000)
CCHF vOTU inh = CCHFV vOTU protease inhibitors, primary screen, biochemical, Pep-AMC substrate, fluorescence | Crimean-Congo hemorrhagic fever virus L polyprotein viral ovarian tumor (vOTU) protease … | inhibition, % at 11.5 µM | actives 0.55% (n = 370,000) | AID 651958, 2012; in the data active = inhibition above about 30%
GDH-TPI counter-1 = GDH-TPI coupling enzyme inhibitors, primary screen, artefact control for M. tuberculosis FBA inhibitor project, biochemical, absorbance, full deck | AID 588335, 2011 | actives 1.2% (n = 360,000) | inhibition, % at 4.8 µM | GDH-TPI coupled enzyme counterscreen, NADH absorbance; in the data active = inhibition above about 30%
Mtb FBA inh conf = M. tuberculosis aldolase blockers, biochemical, fluorescence, strain H37Rv, confirmation | shares compounds with Mtb FBA inh | purified M. tuberculosis FBA, fluorescence read-out | inhibition, % at 1 µM | actives 78% (n = 5,600) | AID 651616, 2012
GDH-TPI counter-2 = GDH-TPI coupling enzyme inhibitors, artefact control for M. tuberculosis FBA inhibitor project, biochemical, fluorescence, high throughput; inhibition, % at 1 µM; actives 81% (n = 5,600); GDH-TPI coupled enzyme counterscreen; shares compounds with Mtb FBA inh; AID 652141, 2013; in the data active = inhibition above about 10%
Hits are given with their value; . = inactive; ? = inconclusive; / = no result shown; + = active, no number. Compounds with a hit are over-represented: about 4.2% of the library has one in this group of screens. Rule as the data show it, unless noted: active = inhibition above about 27%; inactive = the rest.

SMILES | RecA splice inh | Mtb bLac sens | Mtb FBA inh | CCHF vOTU inh | GDH-TPI counter-1 | Mtb FBA inh conf | GDH-TPI counter-2
O=C(Nc1nnc(C2CCCCC2)s1)C1CC(=O)N(c2ccc(F)cc2)C1 (stereo unspecified) | . | . | . | . | . | / | /
Cc1nn(-c2ccccc2)c2sc(C(=O)NC3CCCCCC3)cc12 | / | / | / | . | / | / | /
COc1ccc(-c2oc3ncnc(N)c3c2-c2ccccc2)cc1 | . | . | 27 | . | . | . | .
CCc1cc(=O)oc2cc(C)cc(OCC(=O)NC3CC3)c12 | . | . | 65 | . | . | . | 22
O=C(N/N=C/c1cccnc1)c1cccc(N2CCCC2=O)c1 | . | . | . | . | . | / | /
CCn1c(=O)n(CC(=O)N2CCN(c3ccc(F)cc3)CC2)c(=O)c2ccccc21 | / | / | / | . | / | / | /
COc1ccc(-c2oc3ncn4nc(COc5ccccc5)nc4c3c2-c2ccc(OC)cc2)cc1 | . | . | . | . | . | / | /
CCCCNC(=O)C[C@@H]1C(=O)N2CCCC3=C2[C@@]1(C(=O)OC)CCCC3 | / | / | / | . | / | / | /
O=C(O)CCN(CCC(=O)O)c1ccccc1 | . | . | . | . | . | / | /
COc1ccc2cc(C(=O)C3CCCN(C(=O)c4cnccn4)C3)ccc2c1 (stereo unspecified) | . | . | 88.5 | . | . | 54.9 | 45.2
CCn1c(C)c(CCC(=O)O)c(=O)n2nc(-c3ccccc3OC)cc12 | . | . | 53.7 | . | . | 39.5 | 40.6
O=C(C1CCCN1S(=O)(=O)c1ccc(Cl)s1)N1CCc2ccccc2C1 (stereo unspecified) | / | / | / | . | / | / | /
CCN(Cc1cn(Cc2ccccc2)nn1)S(=O)(=O)c1ccc(N2CCCC2)cc1Br | / | / | / | . | / | / | /
COc1ccc2cc(C(=O)C3CCCN(C(=O)c4snnc4C)C3)ccc2c1 (stereo unspecified) | . | . | 108.3 | . | . | 136.0 | 116.7
Cc1cc(=O)n2[nH]cc(C(=O)O)c2n1 | . | . | 38.3 | . | . | 178.1 | 146.4
COc1ccc(-c2cc(C(=O)O)c3sc(N4CCCCC4)nc3n2)cc1OC | . | . | 93.8 | . | . | 109.2 | 67.4
Clc1ccccc1Nc1nc(NCc2ccccc2)nc2ccsc12 | / | / | . | . | . | / | /
CCc1cccc(NC(=O)CCCn2nc(CC)n3c(cc4occc43)c2=O)c1 | . | . | . | . | . | / | /
COc1ccc(F)c(C2C(C#N)=C(N)Oc3n[nH]c(C(C)(C)C)c32)c1 (stereo unspecified) | . | . | . | . | . | / | /
COc1cc2cc(CN(CCCO)S(=O)(=O)c3ccccc3)c(=O)[nH]c2cc1OC | . | . | 54.5 | . | 36.6 | . | .
O=C(NCCc1c[nH]c2ccccc12)OCc1cn(-c2ccccc2Cl)nn1 | / | / | / | . | / | / | /
O=C(/C=C/c1ccco1)NCC(=O)N/N=C/c1ccc(Cl)cc1 | . | . | . | . | . | / | /
COc1cc(NS(=O)(=O)c2ccc(NC(=O)c3cccs3)cc2)nc(OC)n1 | . | . | 75 | . | . | . | .
COc1ccc(-c2nnc(-c3cc(OC)c(OC)c(OC)c3)o2)cc1OC | . | . | 88.6 | . | . | 39.6 | 28.4
CN(C)c1ccc(/C=N\NC(=O)CC#N)cc1 | . | . | 30 | . | 35 | . | .
SMILES | RecA splice inh | Mtb bLac sens | Mtb FBA inh | CCHF vOTU inh | GDH-TPI counter-1 | Mtb FBA inh conf | GDH-TPI counter-2
Nn1c(=O)[nH]c2c([nH]c3ccccc32)c1=O | . | . | 27.5 | . | . | 107.5 | 85.8
CC1=C2N=C(N)N(Cc3ccccc3)C(Cc3ccccc3)C2n2c(=O)n(-c3ccccc3)c(=O)n2C1 (stereo unspecified) | / | / | / | . | / | / | /
O=C(c1ccc2nc3ccc(Cl)cc3c(=O)n2c1)N1CCC2(CC1)OCCO2 | / | . | 40 | . | . | + | +
CC(=O)CC[C@@H]1CC[C@]2(CCCN(C(=O)c3ccc4ccccc4n3)C2)O1 | / | / | / | . | / | / | /
N#CC1=C(N)Oc2c(ccc3ccccc23)C1c1cccs1 (stereo unspecified) | . | . | / | / | / | / | /
Nn1c(SCc2ccccc2F)nnc1-c1ccccn1 | . | . | 42 | . | . | 81 | 71
CC(=O)O[C@@H]1[C@H](OC(=O)CC(C)C)c2c(ccc3ccc(=O)oc23)OC1(C)C | . | . | . | . | . | / | /
COc1ccc(-c2c(C)oc3c(CN4CCCCC4C)c(O)ccc3c2=O)cc1OC (stereo unspecified) | . | . | 42 | . | 34 | . | .
O=C(Nc1cccc2ccccc12)N(CCO)C1CCS(=O)(=O)C1 (stereo unspecified) | . | . | 61 | . | . | 108 | 105
CCCCCC(=O)N/N=C/c1ccc(N(C)C)cc1 | . | . | . | . | . | / | /
CCOc1ccc2oc(-c3ccccc3)c(C(=O)N(C)C)c2c1 | / | . | 49.7 | . | . | . | .
C1=C[C@@H]2CCN(Cc3ccccc3)Cc3cccc(c32)C1 | / | . | 28.1 | . | . | + | +
Cc1ccc(C)c(N(CC(=O)Nc2ccc(-c3nc4ccc(C)cc4s3)cc2)S(C)(=O)=O)c1 | . | . | . | . | . | / | /
Cc1ccc(C(=O)n2ccc3ccc(-c4ccc5ccn(Cc6ccccc6)c5c4)cc32)cc1 | / | / | / | . | / | / | /
COc1ccc(OC)c(S(=O)(=O)N2CCCC(c3noc(-c4ccc(C)cc4)n3)C2)c1 (stereo unspecified) | / | / | / | . | / | / | /
COCCCNC(=O)C[C@H]1C[C@H](C(=O)N2CCCCC2)[C@@]2(C)c3[nH]c4cc(-c5ccco5)ccc4c3CCN2C1=O | / | / | 27.3 | . | . | 68.2 | 51.7
Fc1ccc2[nH]c3c(Cl)ncnc3c2c1 | . | . | 40 | . | . | 164 | 158
COCCCNC(=O)/C(C#N)=C/c1c(N2CCN(c3ccc(OC)cc3)CC2)nc2c(C)cccn2c1=O | . | . | . | . | . | / | /
COc1ccc(C=C2C(=O)NC(=S)NC2=O)cc1OC | / | / | . | . | . | / | /
COC(=O)/C(C#N)=C/c1c(N2CCN(c3ccc(OC)cc3)CC2)nc2c(C)cccn2c1=O | . | . | . | . | . | / | /
COc1ccc(-c2cc(C(=O)NC3CC3)c3ccccc3n2)cc1 | . | . | 46 | . | . | 104 | 88
O=c1c(Cl)c(O)c2cccc3c4ccccc4n1c23 | . | . | 85.5 | . | . | 85.7 | 63.6
O=C(Nc1ccc2c(c1)OCO2)N1CCC(c2nc3ccc(Cl)cc3[nH]2)CC1 | / | / | / | . | / | / | /
c1cncc(Oc2ccc(NCCc3c[nH]c4ccccc34)cc2)c1 | / | / | / | . | / | / | /
CCn1c(SCC(=O)N/N=C/c2cccc(Oc3ccccc3)c2)nnc1-c1ccccc1 | / | / | / | . | / | / | /
COc1ccc(-c2ccc(C(=O)NCC3CC3)c3occc23)c(C)c1 | / | / | 57.0 | . | . | 45.8 | 32.9
